From PubChem BioAssay
The list is not random: actives were taken first. Their share in the collection is about 1%.
HUVEC tox TNFa – HUVEC cytotoxicity counter-screen, TNF alpha stimulated; HUVEC TNFalpha-stimulated, Hoechst cell count, imaging; cell count reduction, % at 2 µM; actives 0.17% (n = 93,000); AID 848;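 active means cell count reduction exceeding the screen mean by over 5 SD, scaled to untreated wells per plate, cut at about 78% in these data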;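 further: cells counted after 24 h of TNF alpha exposure following the 1 h pretreatment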
E-sel TNF inh – blocks E-selectin expression induced by TNF alpha. HUVEC TNFa-induced E-selectin immunofluorescence, high content. inhibition, % at 2 µM. actives 0.71% (n = 120,000);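 active means inhibition above the batch mean plus 3 SD, and confirmed as a hit on visual image review, cut at about 43% in these data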;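 further: 0% = TNF-stimulated DMSO wells and 100% = unstimulated control wells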
VCAM1 TNFa inh – reduces TNF alpha induced VCAM1 expression in HUVEC; inhibition, % at 2 µM; actives 0.48% (n = 95,000); HUVEC TNFa-induced VCAM-1 immunofluorescence, high-content imaging; AID 802;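 active means inhibition above the batch mean plus 3 SD, with images confirmed as a hit by eye, cut at about 37% in these data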;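 further: 0% = TNF-stimulated DMSO wells and 100% = unstimulated control wells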
F-actin modifier – alters cytoskeleton assembly in HUVEC cells. HUVEC TNFa F-actin phalloidin imaging, high content. inhibition, % at 2 µM. actives 0.18% (n = 91,000);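 active means inhibition above the batch mean plus 3 SD and confirmed as a hit by visual image inspection, cut at about 30% in these data, passing the limit was not always enough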
* = called active by the depositor; . = not tested or not shown.

SMILES	HUVEC tox TNFa	E-sel TNF inh	VCAM1 TNFa inh	F-actin modifier
CN(C)c1nc(C=C(C#N)C#N)c(Cl)n1-c1ccc(F)cc1	.	87*	.	.
CC(C)(C)c1nnc(NC(=S)Nc2ccccc2)s1	.	-18	.	.
c1ccc(Nc2nc3ccccc3n3cnnc23)cc1	.	87*	.	.
CCc1cc(C(=O)Nc2ccccc2)cs1	.	63*	.	.
O=C(c1cccn2c(=O)c3cc(Br)ccc3nc12)N1CCN(c2ccccn2)CC1	16	19	-7	.
C=CCSc1nc2ccccc2n1C(=O)/C=C/c1ccc(OC)c(OC)c1	8	-7	-8	-1
CC(C)CNC(=O)c1ccc(NC(=O)c2ccccc2[N+](=O)[O-])cc1	.	-28	.	.
CCC1Sc2ccccc2N(CC(=O)NCCC2=CCCCC2)C1=O (stereo not drawn)	-23	-16	6	4
O=C1CC(c2ccc(Cl)cc2)n2nc(N3C(=O)CCC3=O)nc2N1 (stereo not drawn)	-12	24	4	22
CC(=O)Nc1ccc(S(=O)(=O)NC2(C(F)(F)F)C(=O)Nc3c2c(=O)n(C)c(=O)n3C)cc1 (stereo not drawn)	-34	5	2	-3
CCOC(=O)c1cnn(-c2nc3c(C)cccc3s2)c1C	90*	-30	92*	36*
O=c1[nH][nH]cc1C=Nc1ccc(Cl)cc1	.	97*	.	.
CCc1nc2ccccc2n1Cc1ccc(OC)c(OC)c1	12	7	14	29
O=C(CSc1cccc[n+]1[O-])c1cc(Cl)ccc1Cl	.	-25	.	.
CCOc1ccc(S(=O)(=O)Nc2cc(OC)ccc2OC)cc1	67	.	59*	3
COC(=O)c1ccc(NC(=O)c2cccc(C)c2[N+](=O)[O-])cc1	.	-19	.	.
CC(C)n1c(SCC(=O)Nc2nc3c(s2)CCCC3)nc2c1c(=O)n(C)c(=O)n2C	-14	100*	1	1
C=CCn1c(=O)/c(=C2/Sc3cc(OC)ccc3N2C)s/c1=C1\C(=O)N(CC)C(=S)N1C	.	-40	.	.
Cc1ccc(C)c(N2N=C(C(=O)Nc3nccs3)CCC2=O)c1	.	-2	.	.
Cc1ccc2nsnc2c1S(=O)(=O)N1CCOCC1	-11	-3	4	-12
CCOC(=O)c1c(C)[nH]c(C(=O)NCc2ccco2)c1C	.	-64	.	.
CCOC(=O)c1c(NC(=O)CCN2C(=O)c3cccc([N+](=O)[O-])c3C2=O)sc(C(=O)OC(C)C)c1C	.	17	.	.
CCc1ccccc1NC(=O)CN(C)C(=O)Cn1cc(C(F)(F)F)cc(Cl)c1=O	.	-14	.	.
COc1ccc(C(=O)N(Cc2nc(-c3ccc(C)cc3)no2)C2CCCCC2)cc1OC	-19	-14	18	2
COC(=O)c1nnn(-c2ccc(Cl)c(Cl)c2)c1C(=O)OC	.	73*	.	.
SMILES	HUVEC tox TNFa	E-sel TNF inh	VCAM1 TNFa inh	F-actin modifier
Cc1cc(C)cc(OCC(=O)Nc2nonc2NC(=O)COc2cc(C)cc(C)c2)c1	76	-11	78*	-32
Cn1c(NCCN2CCCCC2)cc(=O)n(C)c1=O	.	81*	.	.
Cc1ccc(NC(=O)C2C(=O)N(C)c3ccccc32)cc1 (stereo not drawn)	.	20	.	.
CCc1cccc(CC)c1NC(=O)C1SC(=Nc2ccccc2C)C(c2nc3ccccc3s2)=C1N (stereo not drawn)	-3	-1	59*	-24
C=CCCCOc1ccc(C(=O)O)cc1	35	-7	76*	-37
Cn1cc(C(=O)c2ccc(Cl)cc2)cc1-c1nc2ccccc2n1C	-18	9	-7	3
Cc1nn(CC(=O)Nc2ccc(C(=O)N(C)C)cc2)c(=O)c2ccccc12	-14	10	-4	34*
COC(=O)N/N=C/c1ccc(-c2cc(Cl)ccc2Cl)o1	.	-5	.	.
COc1ccc2c(c1)SC1=NCCS(=O)(=O)N12	80*	.	61	-20
O=C(CCCCCN1C(=O)c2ccccc2C1=O)Nc1nccs1	69	7	50*	-4
O=C(OCn1ncc(Cl)c(Cl)c1=O)c1cccc(C(F)(F)F)c1	-5	71*	24	-14
O=C(CCl)N1N=C(c2ccco2)CC1c1cccs1 (stereo not drawn)	.	70*	.	.
CCCC(=O)C1=C(O)C(C(=O)OC)C(C)(C)CC1=Nc1ccc(N)cc1 (stereo not drawn)	-30	59*	16	-18
CSC1=NCCN1C(=O)Cc1ccc(Cl)cc1	10	-6	44*	-8
COc1cc(/C=C2\SC(=S)N(CC(=O)Nc3ccc(O)cc3)C2=O)cc(OC)c1OC	.	74*	.	.
COC(=O)\C(C(C)=O)=C(/C=C/C=C/C=C/N(C)C)N(C)C	-32	.	16	4
O=C(/C=C/c1ccccc1)N1CCN(c2ccc([N+](=O)[O-])c(N3CCOCC3)c2)CC1	.	26	7	-10
COc1ccc(OC)c(C(=O)c2coc3ccc(O)cc23)c1	-30	-12	8	61*
N#Cc1c2c(c(NCc3ccco3)n3c1nc1ccccc13)CCC2	84*	.	52	-5
COc1ccc(C(=O)NCCNC(C)=O)cc1S(=O)(=O)NCc1ccc(Cl)cc1	-7	57*	16	0
COc1ccccc1NC(=O)CC(=O)CSc1nnc(-c2ccc(C)cc2)n1C	-17	32	12	19
COc1ccc(S(=O)(=O)N(C)CC(=O)NCc2cccnc2)cc1C	-1	3	8	-12
OC(CNCCC1C=Nc2ccccc21)Cn1c2ccc(Cl)cc2c2cc(Cl)ccc21 (stereo not drawn)	.	-17	.	.
CC1CC1c1ccc(/C=C(\C#N)C(=O)Nc2ccc(Cl)cc2)o1 (stereo not drawn)	.	64*	.	.
COC(=O)C1=C(C)OC(N)=C(C#N)C1c1ccco1 (stereo not drawn)	0	-8	19	-1
SMILES	HUVEC tox TNFa	E-sel TNF inh	VCAM1 TNFa inh	F-actin modifier
COC(=O)CCC(=O)Nc1nc(-c2ccccc2)cs1	-7	62*	-2	-10
CCc1ccc(N2CC(C(=O)NCc3ccco3)CC2=O)cc1 (stereo not drawn)	-16	-6	-1	17
COc1ccc(N(CC(=O)Nc2ccc3c(c2)OCCO3)S(C)(=O)=O)c(OC)c1	.	0	.	.
Cc1cccc(OCCCC(=O)O)c1	10	65*	9	-15
Nc1ccc2nc(-c3ccc(N)c(Cl)c3)[nH]c2c1	-10	-19	-32	46*
CCOC(=O)c1[nH]c(C)c(C(=O)OCC)c1C	2	.	-9	-14
CCn1c(SCC(=O)Nc2ccc(C(=O)OC)cc2)nnc1-c1cccs1	-9	0	55*	-1
O=C(COC(=O)c1cccc(S(=O)(=O)NCc2ccccc2)c1)NCC1CCCO1 (stereo not drawn)	.	-11	.	.
CCN(CC)CCN1C(=O)C(=O)/C(=C(/O)c2cnn(-c3ccccc3)c2C)C1c1ccc(C)o1 (stereo not drawn)	8	5	-10	-15
Cc1cccc(NC(=O)CCSc2nc(C)cc(C)n2)c1	5	76*	0	-26
CCS(=O)(=O)N1CCCC(C(=O)NCc2cccc(OC)c2)C1 (stereo not drawn)	11	53*	27	3
COC(=O)c1cc2oc(C)cc2n1CC(=O)N1CCCc2ccccc21	-23	71*	0	18
COc1ccc(C2(CNC(=O)c3cc([N+](=O)[O-])cc([N+](=O)[O-])c3)CCCC2)cc1OC	.	63*	.	.
COc1cc2c(cc1OC)C(c1cccs1)N(C(=S)NC(C)C)CC2 (stereo not drawn)	.	-25	.	.
